Measurements reported in PubChem BioAssay (EPA / NIEHS).
“And” between values parts separate entries of the source, which are not always exact repeats. Equal entries are not always repeated. Records with an inconclusive call do not appear. Some structures have more than one record in an assay (separate samples or runs), and their calls can disagree. The source made the active and inactive calls. How the source made its calls: active means hit-call score of the fitted dose curve at least 0.9, where 1 is the maximum; inconclusive means response in the unintended direction; inactive means score below 0.9.

Biological target: human Retinoid X Receptor beta (RXRb), RXRB (gene 6257) (UniProt P28702)
Assay: ATG_RXRb_TRANS: Attagene TRANS-FACTORIAL HepG2 Assay for human Retinoid X Receptor beta (RXRb) (AID 2283013)
Description: ATG_TRANS is a cell-based, multiplexed-readout assay that uses HepG2, a human liver cell line, with measurements taken at 24 hours after chemical dosing in a 24-well plate.ATG_RXRb_TRANS is one of 30 assay component(s) measured or calculated from the ATG_TRANS assay. It is designed to make measurements of mRNA induction, a form of inducible reporter, as detected with fluorescence intensity signals by Reverse transcription polymerase chain reaction (RT-PCR) and Capillary electrophoresis technology.Data from the assay component ATG_RXRb_TRANS was analyzed into 1 assay endpoint. This assay endpoint, ATG_RXRb_TRANS, was analyzed in the positive analysis fitting direction relative to DMSO as the negative control and baseline of activity. Using a type of inducible reporter, measures of mRNA for gain-of-signal activity can be used to understand the reporter gene at the transcription factor-level as they relate to the gene RXRB. Furthermore, this assay endpoint can be referred to as a primary readout, because this assay has produced multiple assay endpoints where this one serves a reporter gene function. To generalize the intended target to other relatable targets, this assay endpoint is annotated to the nuclear receptor intended target family, where the subfamily is non-steroidal.
Human liver HepG2 cells are transiently transfected with multiple reporter transcription units (MRTUs) in 6-well plates using FuGene 6 reagent (Roche; 3 ml FuGene/1 mg DNA). The MRTU constructs are regulated by a cis-regulating element (promoter). […] A major difference between the CIS and TRANS system is that in CIS activities of endogenous TFs are measured, whereas the TRANS assay evaluates changes in activities of exogenous, chimeric NR-Gal4 proteins. […] At the end of 24 hour incubation, total RNA was isolated using TriZol reagent (Invitrogen). The isolated RNA is then reverse-transcribed using oligo(dT) primer and Mo-MLV reverse transcriptase (Invitrogen) with DNAse I (Ambion) treatment for 30 min. The one-tenth of the produced cDNA was amplified by PCR using Taq DNA polymerase (Invitrogen) and two reporter sequence-specific primers. The PCR products were fluorescently labeled by primer extension with 6-arboxyfluorescein (6-FAM) 5'-labeled reporter sequence-specific primer (2 min at 95 C, 20 s at 68 C and 10 min at 72 C) and these products were digested with 5U of HpaI (New England Biolabs) for 2h at 37 C. The fragments were purified using Qiaquick PCR columns (Qiagen), analyzed on an ABI 3130xL genetic analyzer (Applied Biosystems) with peak positions identified by using a set of X-rhodamine (ROX)-labeled MapMarker1000 molecular weight standards (BioVentures). The raw capillary electrophoresis data was processed using Attagraph software (Attagene).

Chain of human Retinoid X Receptor beta (RXRb), RXRB (gene 6257) (P28702 whole entry, looked up): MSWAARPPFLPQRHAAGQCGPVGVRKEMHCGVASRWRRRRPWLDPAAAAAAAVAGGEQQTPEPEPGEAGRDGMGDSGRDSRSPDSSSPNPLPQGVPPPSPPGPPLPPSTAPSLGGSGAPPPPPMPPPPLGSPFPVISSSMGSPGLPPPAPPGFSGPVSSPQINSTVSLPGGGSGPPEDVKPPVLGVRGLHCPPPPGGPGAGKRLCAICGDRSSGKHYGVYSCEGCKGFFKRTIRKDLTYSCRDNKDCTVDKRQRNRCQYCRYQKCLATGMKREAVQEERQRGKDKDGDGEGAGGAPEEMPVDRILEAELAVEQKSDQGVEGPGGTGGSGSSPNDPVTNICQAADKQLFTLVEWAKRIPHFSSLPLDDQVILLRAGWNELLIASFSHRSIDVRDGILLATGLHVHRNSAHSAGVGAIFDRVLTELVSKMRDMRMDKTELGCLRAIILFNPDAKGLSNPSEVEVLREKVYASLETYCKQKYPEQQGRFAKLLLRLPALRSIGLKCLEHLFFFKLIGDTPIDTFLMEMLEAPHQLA

AC50, active:
CC(C)(C)c1ccc(O)c(O)c1 38.8 µM and 44.5 µM and 27.8 µM
CCC(C)c1ccccc1O (stereo not given) 72.8 µM
C=COC(=O)C(C)(C)CCCCCC 62 µM
CCOC(C)=O 26.6 µM
O=C(O)C(F)(F)OC(F)(F)C(F)(F)OC(F)(F)C(F)(F)OC(F)(F)C(F)(F)C(F)(F)C(F)(F)F 13.3 µM and 9.78 µM
CN(C)c1ccc(C(=C2C=CC(=[N+](C)C)C=C2)c2ccccc2)cc1 1.36 µM
Cc1cc(C(C)(C)C)c(O)c(C(C)(C)C)c1 918 nM and 88 nM
CCOC(=O)CN[C@@H](C(=O)N1CC[C@H]1C(=O)NCc1ccc(/C(N)=N/O)cc1)C1CCCCC1 1.42 µM
O=C(O)CCC(F)(F)C(F)(F)C(F)(F)C(F)(F)C(F)(F)C(F)(F)F 51.1 µM

outcome, inactive:
CC(C)(C)c1ccc(O)c(O)c1
CC1=NN(c2ccccc2)C(=O)C1
C=CC(=O)OCCC(F)(F)C(F)(F)C(F)(F)C(F)(F)C(F)(F)C(F)(F)F
O=S(=O)(O)C(F)(F)C(F)(F)C(F)(F)C(F)(F)C(F)(F)C(F)(F)C(F)(F)C(F)(F)C(F)(F)C(F)(F)F
CCCCC=O
CNNCc1ccc(C(=O)NC(C)C)cc1
FC(OC(F)(F)C(F)(F)C(F)(F)F)C(F)(F)F (stereo not given)
Nc1ccn([C@@H]2O[C@H](CO)[C@@H](O)C2O)c(=O)n1 (stereo not given in full)
CCOC(C)=O
O=C(NCc1ncc(C(F)(F)F)cc1Cl)c1c(Cl)cccc1Cl
COCC1CCC(CO)CC1 (stereo not given)
CCO[Si](C)(C)OCC
Cc1cncc(C)c1
CCCCCCCCCCCC(=O)O
CCc1ccccc1O
O=C(F)C(F)(F)C(F)(F)C(F)(F)C(F)F
CCCCCCCCCCCCCC[n+]1ccccc1
CCOC=C(C(=O)OCC)C(=O)OCC
CCCCCCCCCCCC
CN(C)c1ccc(C(=C2C=CC(=[N+](C)C)C=C2)c2ccccc2)cc1
Cc1cc(Cc2cc(C)cc(C(C)(C)C)c2O)c(O)c(C(C)(C)C)c1
O=C1Cc2ccccc2N1c1c(Cl)cccc1Cl
CCCCCCCCCC=CCC1CC(=O)OC1=O (stereo not given)
C=CCOCC(CO)(CO)CO
O=C(Nc1ccc(Cl)c(Cl)c1)c1cc(Cl)cc(Cl)c1O
CCN(CCC#N)c1ccccc1
CCCCCCc1ccc(N)cc1
O=C(O)C(=O)O
Oc1cccc2c(O)cccc12
CCCCN(C)C
COc1cc([N+](=O)[O-])ccc1N
